LmPK inhibitor: qHTS Assay for Inhibitors of Leishmania Mexicana Pyruvate Kinase (LmPK); AID 1721, 2009; Potency, µM (doses to about 57.5 µM), most hits filed as inhibitors; Q27686; actives 0.37% (n = 290,000); purified LmPK, Kinase-Glo ATP luminescence, 1 h
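Purified LmPK (0.1 nM) converted ADP (0.1 mM) to ATP with PEP (0.5 mM) in imidazole buffer pH 7.2 with KCl and MgCl2, 1 h at room temperature. ATP was read by Kinase-Glo luminescence; data normalized to uninhibited and no-enzyme controls.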
Giardia FBPA inh: qHTS Assay for Inhibitors of Fructose-1,6-bisphosphate Aldolase from Giardia Lamblia; A8B2U2; purified Giardia FBPA; Potency, µM (doses to about 59.6 µM), actives largely listed as inhibitors; actives 0.71% (n = 290,000); AID 2451, 2010; also: nearly all actives have a fitted effect of over 55% in size
Target sequence (A8B2U2 whole entry, looked up): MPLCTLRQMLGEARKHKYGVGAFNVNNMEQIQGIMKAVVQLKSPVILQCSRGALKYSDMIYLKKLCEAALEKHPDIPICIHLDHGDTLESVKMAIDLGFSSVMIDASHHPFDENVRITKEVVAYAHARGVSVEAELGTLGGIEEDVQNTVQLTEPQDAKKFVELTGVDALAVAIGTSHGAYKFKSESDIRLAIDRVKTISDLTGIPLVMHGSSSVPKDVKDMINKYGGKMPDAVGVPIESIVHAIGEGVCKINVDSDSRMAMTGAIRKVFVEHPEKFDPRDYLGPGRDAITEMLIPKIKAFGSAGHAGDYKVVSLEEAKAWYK
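Giardia FBPA (40 nM reagent) was preincubated 10 min at RT with compound (up to 57.5 uM final), then substrate plus GAPDH/TPI/NAD/arsenate coupling system with diaphorase/resazurin was added; resorufin fluorescence (525/598 nm) was read after 20 min.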
Tb PYK inh: qHTS of Trypanosoma Brucei Inhibitors; pyruvate kinase (Trypanosoma brucei), Q57TT1; actives 0.12% (n = 410,000); Potency, µM (highest dose often 76.8 µM), most hits filed as inhibitors; AID 624173, 2012; TbPYK enzyme, Kinase-Glo Plus ATP luminescence, 45 min; also: nearly all actives have a fitted effect of over 50% in size
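Enzyme and substrate buffer are dispensed first and compound is pin-transferred. ADP at 130 uM final then starts the reaction, which runs 45 min at room temperature. Detection reagent is added for 10 min before luminescence is imaged.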
RE007 growth inh: qHTS Assay for Inhibitors of the HIV-1 protein Vpr | S. pombe RE007 Vpr strain, BacTiter-Glo ATP luminescence, 24 h | Potency, µM (highest dose often 92.2 µM), hits mostly inhibitors | AID 651644, 2012 | actives 0.21% (n = 360,000); active = well fitted falling curve with a large enough effect; inconclusive = small, poorly fitted or top-dose-only effect; inactive = no such curve, though single readings can be large or run the other way; also: nearly all actives have a fitted effect of over 50% in size
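Fission yeast RE007 carrying one integrated HIV-1 vpr copy, seeded at OD 0.01 in PMG+AL medium with 23 nL pinned compound. Grown 24 h at 30 degrees; viability read by BacTiter-Glo luminescence after 5 min.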
Each line names hits and unclear results; the compound was inactive in the other large screens. Compounds with a hit are over-represented: about 0.95% of the library has one in this group of screens. Unless noted, calls follow the shape of the dose curve; as a rule, active = well fitted curve in the direction sought with a large enough effect; inconclusive = small, poorly fitted or top-dose-only effect, or another doubt; inactive = no such curve, though single readings can be large; an effect the other way counts as inactive or inconclusive.

CN1C(=O)[C@H]2[C@@H](/C=C/c3ccccc3)N3C(=O)CN(Cc4ccccn4)C(=O)[C@@]3(C)[C@H]2C1=O	none
Cc1ccc(-c2cn3cccc(C)c3n2)cc1	LmPK inhibitor 25µM
O=Nc1c(O)n(Cc2ccc(Cl)cc2Cl)c2ccccc12	RE007 growth inh 22µM
Cc1cc(C)n2cc(COc3ccc4ccccc4c3)nc2n1	none
CC1(C)N=C(N)N=C(N)N1c1ccc(Cl)cc1	none (no result: LmPK inhibitor, Giardia FBPA inh, RE007 growth inh)
CCCc1nc2ccccc2c(=O)n1/N=C/c1ccccc1O	none
O=C(CSC1CCCCC1)Nc1ccccc1Br	none
O=C(Nc1ccc2c(c1)OCCO2)c1coc2ccccc2c1=O	LmPK inhibitor 7.9µM, Tb PYK inh inconclusive
Cc1cccc(C)c1N=Nc1c(C)cc(O)cc1C	RE007 growth inh 25µM
CC1(C)Cc2c(c(-c3ccco3)[nH]c(=O)c2C#N)CS1	Giardia FBPA inh 18µM
Cc1occc1C(=O)Nc1ccc2c(c1)CCC2	LmPK inhibitor 13µM, RE007 growth inh inconclusive
Fc1ccccc1SCc1nnc(-c2ccccc2Br)o1	Tb PYK inh 32µM
Cc1ccc(C(=O)Nc2ccc3c(c2)CCC3)o1	LmPK inhibitor inconclusive, RE007 growth inh inconclusive
Fc1ccccc1Nc1nc2c(s1)CCc1ccccc1-2	Giardia FBPA inh 20µM (no result: Tb PYK inh, RE007 growth inh)
CCC(Nc1ncnc2ccc(-c3c(C)noc3C)cc12)c1ccccc1 (stereo unspecified)	none (no result: LmPK inhibitor, Tb PYK inh, RE007 growth inh)
Cc1cccc(OCCCSc2nc3ccccc3[nH]2)c1	RE007 growth inh 45µM
Cc1csc2nc(COC(=O)c3cccc(NC(=O)c4cccc(Cl)c4)c3)cc(=O)n12	none (no result: LmPK inhibitor, Giardia FBPA inh, RE007 growth inh)
CCOC(=O)[C@H](CCc1ccccc1)NC(C)C(=O)N1CC2(CC1C(=O)O)SCCS2 (stereo partly specified)	none (no result: LmPK inhibitor, Giardia FBPA inh, RE007 growth inh)
Cc1cccc2nc(COc3ccc(-c4ccccc4)cc3)cn12	LmPK inhibitor 25µM (no result: Tb PYK inh, RE007 growth inh)
Cc1occc1C(=O)Nc1ccc2c(c1)OCCO2	LmPK inhibitor 13µM
O=S(=O)(c1ccc(Br)cc1Cl)N1CCN(CCO)CC1	none
CCCc1nc2ccccc2c(=O)n1/N=C/c1c(C)[nH]n(-c2ccc(C)cc2)c1=O	LmPK inhibitor inconclusive, Giardia FBPA inh inconclusive, RE007 growth inh 16µM
CCn1cc(C(=O)NCCc2ccc(Cl)cc2)c(=O)c2cc(S(=O)(=O)N3CCOCC3)ccc21	none (no result: LmPK inhibitor, Giardia FBPA inh, RE007 growth inh)
c1ccc2nc(-c3nc4ccccc4o3)ccc2c1	LmPK inhibitor 3.2µM, Tb PYK inh inconclusive, RE007 growth inh inconclusive
Cc1cccc(N2C(=O)CSC23C(=O)N(Cc2cccc(C(F)(F)F)c2)c2ccccc23)c1 (stereo unspecified)	none (no result: LmPK inhibitor, Giardia FBPA inh, RE007 growth inh)
COc1ccc(/C=C/C(=O)c2c(O)cc(C)oc2=O)c(OC)c1	LmPK inhibitor 14µM
CNC(=O)Oc1ccc2c(c1)[C@]1(C)CCN(C)C1N2C (stereo partly specified)	none (no result: LmPK inhibitor, Giardia FBPA inh)
COC(=O)C1=C(O)/C(=C/c2cccc(OC)c2O)N=C1C	LmPK inhibitor 25µM
CCOC(=O)COc1c(Cl)cc(C2NC(=S)NC(c3ccccc3)=C2C(C)=O)cc1OCC (stereo unspecified)	none
C[N+](C)(C)CCOP(=O)(O)OP(=O)([O-])OCC1OC(n2ccc(N)nc2=O)[C@H](O)[C@@H]1O (stereo partly specified)	none (no result: LmPK inhibitor, Giardia FBPA inh, RE007 growth inh)
O=C1C=CC(=O)c2c(O)c(N3CCN(CCO)CC3)c(Cl)c(O)c21	Tb PYK inh inconclusive, RE007 growth inh 63µM (no result: LmPK inhibitor, Giardia FBPA inh)
CC1(C)OC(=O)C(=NNc2ccccc2[N+](=O)[O-])C(=O)O1	RE007 growth inh 35µM
Cc1cccn2cc(-c3ccc(Cl)cc3)nc12	LmPK inhibitor inconclusive, RE007 growth inh inconclusive
CN1CC[C@@]2(C)c3cc(O)ccc3N(C)[C@@H]12	Giardia FBPA inh 4.5µM (no result: LmPK inhibitor)
CCC1(C)N=C(c2ccc3c(c2)OCO3)CC(c2ccccc2O)N1 (stereo unspecified)	LmPK inhibitor 10µM
C(=C\c1nc2ccccc2[nH]1)/c1ccccc1	LmPK inhibitor 8.9µM, Tb PYK inh inconclusive, RE007 growth inh 32µM
N/N=C(/Cc1nc2ccccc2[nH]1)c1ccc([N+](=O)[O-])cc1	RE007 growth inh 13µM
COc1cc(NC(=O)C2Cc3ccccc3N2C(=O)c2ccccc2)cc(OC)c1 (stereo unspecified)	none (no result: LmPK inhibitor, Giardia FBPA inh, RE007 growth inh)
CN1CCN(c2ccc([N+](=O)[O-])c3no[n+]([O-])c23)CC1	Giardia FBPA inh inconclusive, RE007 growth inh 32µM
O=C(Nc1nc2c(s1)CCc1ccccc1-2)c1cccs1	none

High-throughput results: PubChem, National Center for Advancing Translational Sciences (NCATS)
